57 compounds from PubChem BioAssay AID449762 (Southern Research Specialized Biocontainment Screening …, 2010) can be followed below.

Each structure is given as a SMILES string. The campaign covered roughly 330,000 compounds. About 1,900 (0.58%) were called active. Roughly 4% stayed inconclusive and do not appear here. Only a sample is shown. Results with a measured potency or affinity are listed apart. Values without a mark were called inactive. No stated cut-off is given here; in the data, inconclusive means inhibition above about 70% without an active follow-up result; inactive means below that.

This assay can be described thus: M. tuberculosis growth inhibition, HTS (AID 449762).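 Further: bacterial growth assessed after seven days of incubation.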 Conditions: M. tuberculosis H37Rv growth inhibition, 7H9 media; at 25 µM; hits give high values.
The inhibition is the drop in the measured response relative to a control, in per cent. On to `Cc1nn(-c2ccc(F)cc2)c(Cl)c1/C=C(\CC(=O)O)c1nc2ccccc2s1`, for which the inhibition was -5.29%.
Turning to `COc1ccc(C(=O)COC(=O)[C@H](C)Nc2ccc(C(F)(F)F)cc2[N+](=O)[O-])c(OC)c1`, the inhibition is 11.7%.
Regarding `Cc1cc(C)c(C(=O)COC(=O)[C@H](C)Nc2ccc(C(F)(F)F)cc2[N+](=O)[O-])c(C)c1`, the inhibition was -3.25%.
In the case of `CCOC(=O)CSc1cc(C)c(C#N)c2nc3ccccc3n12`, the inhibition was 9.77%.
`Cc1cccc(NC(=O)CSc2cc(C)c(C#N)c3nc4ccccc4n23)c1`: the inhibition was -1.23%.
As to `COC(=O)C1=CO[C@@H](O[C@@H]2O[C@H](CO)[C@@H](O)[C@H](O)[C@H]2O)C2C1CC(O)O[C@H]2C` (some centres not stated), the inhibition was -0.01%.
As for `COc1ccccc1-c1nnn(C/C(N)=N/O)n1`, the inhibition is -5.65%.
As for `Cc1cc(C)c(NC(=O)CSc2nccn2C)c(C)c1`, the inhibition was 5.06%.
`COc1ccc(CNC(=O)c2sc3nc4c(c(C(F)(F)F)c3c2N)CCC4)cc1`: the inhibition was 0.35%.
With `COc1ccc(CNC(=O)c2sc3nc4c(c(C(F)(F)F)c3c2N)CCC4)cc1OC` the figure was 38.5%; with `CC(=O)NCCNC(=O)C1CCC(CNc2nc(=S)[nH]c3ccccc23)CC1` (configuration not stated), -6.34%.
For `CC(C)(C)c1ccc(OCCNC(=O)c2ncn[nH]2)cc1`, the inhibition is 31.8%.
With `CCOc1cccc(C=NCCc2ccc(OC)c(OC)c2)c1O`, the inhibition was -1.63%.
As for `COc1cccc(C=Nc2cc(C)cc(C)c2)c1O`, the inhibition was 4.13%.
`CCCCNC(=S)N/N=C/c1ccccc1F`: the inhibition is 31.4%.
The value for `CCOc1cccc(/C=N/NC(=S)Nc2ccccc2[N+](=O)[O-])c1O` was 0.56%.
In the case of `Cc1ccc([C@@H]2CC=C(C(=O)O)[C@H](c3ccc(F)cc3)N2S(=O)(=O)c2ccc(C)cc2)cc1`, the inhibition is 7.16%.
For `O=C(O)C(c1ccccc1)N1CCCC1` (configuration not stated), the inhibition was -1.43%.
In the case of `Nc1ccccc1SC(C[N+](=O)[O-])c1ccccc1` (configuration not stated), the inhibition is 10.3%.
Take `Nc1ccccc1Sc1ccccc1[N+](=O)[O-]`: the inhibition was -1.08%.
The value for `Cc1ccc(NC(=O)Cn2c3ccc(F)cc3c3nc4n(c(=O)c32)CCS4)cc1F` was 6.34%; that for `CC(C)(C)c1csc(NC(=O)c2ccccc2O)n1` was 3.48%; that for `CC(C)(C)c1csc(NC(=O)c2ccncc2)n1` was 6.43%.
`O=C(CN1CCN(c2cccc(Cl)c2)CC1)NC1CCCc2ccccc21` (configuration not stated): the inhibition is 11.3%.
`O=C(CN1CCN(c2ccccc2Cl)CC1)NC1CCCc2ccccc21` (configuration not stated): the inhibition was 7.47%.
Take `CN(CCNC(=O)C1CCCN(c2ncnc3c2nc2n3CCCCC2)C1)Cc1ccccc1` (configuration not stated): the inhibition was -0.58%.
Turning to `CC1CCCN(C(=O)CN2C(=O)NC(C)(c3ccc4ccccc4c3)C2=O)C1` (configuration not stated), the inhibition was 3.55%.
Take `C[C@H](CO)N1C[C@H](C)[C@@H](CN(C)Cc2ccc(-c3ccccc3)cc2)Oc2c(NS(=O)(=O)c3ccc(F)cc3)cccc2C1=O`: the inhibition is -1.65%.
For `C[C@]12CC[C@@H](O)CC1=CC(=O)C1C2CC[C@]2(C)C(=O)CCC12` (some centres not stated), the inhibition is 3.17%.
For the compound `C[C@]12CC[C@H](O)CC1=CC(=O)C1C2CC[C@]2(C)C(=O)CCC12` (some centres not stated), the inhibition is -1.13%.
Regarding `NCCCn1cnc2ccccc21`, the inhibition was 9.6%.
With `Cc1nonc1OC(C)CNc1ccc([N+](=O)[O-])cc1` (configuration not stated) the figure was 8.67%; with `CN1CCN(c2nc(-c3ccco3)cc(C(F)(F)F)n2)CC1`, 7.69%.
For the compound `O=[N+]([O-])c1cnn(-c2nc(-c3ccco3)cc(C(F)(F)F)n2)c1`, the inhibition is -2.2%.
`CCn1ncc(/C=N/O)c1C`: the inhibition is -7.24%.
Regarding `CCOC(=O)C1(CCOc2ccccc2)CCN(Cc2cccc(OC)c2)CC1`, the inhibition is 8.09%.
Turning to `CCOC(=O)C1(CCOc2ccccc2)CCN(Cc2cccc(O)c2)CC1`, the inhibition was 3.57%.
With `Cc1ccc(OCC(=O)N(C)CC(=O)Nc2ccc(F)c(F)c2F)cc1`, the inhibition is 4.12%.
Take `Cc1ccc(S(=O)(=O)N2CCN(C3CC4CCC3C4)CC2)cc1` (configuration not stated): the inhibition is -2.36%.
On to `O=C(CCNS(=O)(=O)c1ccccc1)N1CCN(C(c2ccccc2)c2ccccc2)CC1`, for which the inhibition is 4.06%.
`CCOc1ccc(-c2cc(CCCC(=O)NCCCOC)no2)cc1`: the inhibition was -1.18%.
For the compound `CCOc1ccc(-c2cc(CCCC(=O)NCCc3ccccc3)no2)cc1`, the inhibition is -2.4%.
The value for `CCn1c2c(c3cc(OCC(C)C)ccc31)CCCC2=O` was -1.76%; that for `COc1ccc(NC(=O)CS(=O)(=O)c2cn(CC(=O)N3CCOCC3)c3ccccc23)cc1OC` was -16%; that for `Cc1ccc(SC2=C(Sc3ccc(C)cc3)C(=O)c3ccccc3C2=O)cc1` was -5.39%.
With `O=S1(=O)N=C(SCCO)c2ccccc21` the figure was 8.5%; with `COc1cc(C(=O)OCC(=O)Nc2ccccc2C(=O)NC2CC2)c([N+](=O)[O-])cc1OC`, -0.465%.
With `COc1cccc(C2C(C#N)=C(N)OC(C(C)(C)C)=C2C#N)c1` (configuration not stated) the figure was -2.5%; with `COC(=O)c1c(NC(=S)Nc2ccc(C(=O)N3CCOCC3)cc2)sc2c1CCC2`, -7.13%.
On to `CN(C)CCNC(=O)c1ccc2c(=O)n(Cc3ccc(Cl)cc3)c(=S)[nH]c2c1`, for which the inhibition was 2.11%.
Regarding `O=C(NCCN1CCCC1)c1ccc(Cn2c(=S)[nH]c3ccc(Br)cc3c2=O)cc1`, the inhibition was 64.3%.
As for `C/C(=N/NC(=O)c1cc(C)[nH]n1)c1ccncc1`, the inhibition is 0.52%.
For the compound `CC1CCN(C(=O)C2CCCCN2S(=O)(=O)c2cccc([N+](=O)[O-])c2)CC1` (configuration not stated), the inhibition was 0.51%.
With `COC(=O)c1[nH]c2ccccc2c1NC(=O)C(C)N1CCN(C(=O)c2ccco2)CC1` (configuration not stated) the figure was -9.02%.
Turning to `CCOC(=O)c1sc(NC(=O)c2cc(-c3ccc(C)cc3)nc3ccccc23)c(C#N)c1C`, the inhibition is 1.87%.
The value for `COc1cccc(NS(=O)(=O)c2c(C)n(C)c(=O)n(C)c2=O)c1` was -4.03%; that for `Cc1ccc(C)c(N2CCN(S(=O)(=O)c3ccc(-c4cc(C)no4)s3)CC2)c1` was 6.24%.
